Source: PubChem BioAssay AID493191 (Broad Institute, 2011)
Screen size: about 1,300 compounds; about 330 (25%) were called active. The rule behind the calls is not given here. A selection follows. Measured potencies and affinities stand elsewhere.

Assay: growth inhibition of MALME3 cells – cell-based, CellTiter-Glo, cherry-picked, orthogonal assay for MITF inhibitor project, dose response (AID 493191)
Details: MALME3 melanoma viability, CellTiter-Glo luminescence, 24 h; series mostly up to 35 µM

SMILES | outcome
O=C(COC(=O)c1ccc[nH]c1=O)Nc1ccc(N2CCCCC2)cc1 | inactive
CCOc1ccc(-c2nnc(-c3cccs3)o2)cc1OCC | inactive
CCOC(=O)C1(Cc2cccc(OC)c2)CCCN(C(=O)CSC)C1 (stereo unspecified) | inactive
COc1ccc(NC(C)C(=O)N/N=C/c2ccc([N+](=O)[O-])s2)cc1 (stereo unspecified) | inactive
O=C(/C=C\c1ccccc1)NCC(=O)N/N=C/c1ccc(O)cc1O | inactive
O=C(Cc1ccccc1)NCC(=O)N/N=C/c1ccc([N+](=O)[O-])s1 | inactive
N/C(=N\OC(=O)c1cccc(F)c1)c1cccc([N+](=O)[O-])c1 | inactive
Cc1onc(-c2ccccc2)c1C(=O)N/N=C/c1ccc([N+](=O)[O-])s1 | inactive
CCOc1ccc(NC(=O)CCC(=O)N/N=C/c2ccc([N+](=O)[O-])s2)cc1 | inactive
COc1ccc(-c2csc(N(C)C(=O)c3ccco3)n2)cc1 | inactive
COCCn1c(C)cc(C(=O)COC(=O)c2ccccc2Br)c1C | inactive
CC(/C=C1\SC(=O)N(CCCC(=O)O)C1=O)=C\c1ccccc1 | inactive
CCN(Cc1ccc(OC)c(F)c1)C(=O)CCl | inactive
c1ccc(OCc2nc3ccccc3[nH]2)cc1 | inactive
COc1cccc2c1C(=O)C=C(C)C2=O | inactive
N#CC1=C(c2ccccc2)/C(=C/c2ccccc2)OC1=O | inactive
Cc1cc(C=C2C(=O)c3ccccc3C2=O)c(C)n1-c1ccccc1 | inactive
O=C(O)c1ccccc1C(=O)Nc1ccc(Oc2cccc3ccccc23)cc1 | inactive
Cc1ccc(N2C(=O)c3ccc(N)cc3C2=O)cc1C | inactive
COc1ccc(/C=N/Nc2cc(C)nc(-n3nc(C)cc3C)n2)c(OC)c1 | inactive
O=C1CCC2S/C(=C/Nc3ccc(C(F)(F)F)cc3)C(=O)N12 (stereo unspecified) | inactive
Cc1nc(C)c(C(=O)N/N=C/c2cc(Br)ccc2O)s1 | inactive
CC(C)C(=O)NC(c1ccco1)c1ccc2cccnc2c1O (stereo unspecified) | inactive
C=CCN=C1NN=C(c2ccc3c(c2)OCCO3)CS1 | inactive
C=CCn1c(C)cc(C2=NNC(=NC(C)(C)C)SC2)c1C | inactive
COc1ccccc1NC(=O)c1cnc(SCC(=O)NCC2CCCO2)n(C)c1=O (stereo unspecified) | inactive

SMILES | outcome
Cc1nc(Sc2nnnn2C)c2c3c(sc2n1)CCC3 | inactive
COCCNC(=O)/C(C#N)=C/c1cccc(/C=C(\C#N)C(=O)NCCOC)c1 | inactive
CCOCCCNC(=O)/C(C#N)=C/c1ccc(Cl)c([N+](=O)[O-])c1 | inactive
CCCOc1ccc(C(=O)Nc2ccc3c(c2)OCCO3)cc1 | inactive
CC1CCCC(NC(=O)NC(=O)CCl)C1C (stereo unspecified) | inactive
CCCc1ccc(-c2ccc(/C=C/C(=O)O)cc2)nc1 | inactive
COc1cc(OC)cc(C(=O)N[C@H](C(=O)Nc2nc3ccccc3[nH]2)C(C)C)c1 | inactive
CCCCNc1nc(=S)n(-c2ccccc2)c(C)c1C(C)=O | inactive
Cc1cc(Br)ccc1OCc1nc(-c2cccnc2)no1 | inactive
CC(=O)COc1ccc2cc(-c3ccccc3)c(=O)oc2c1 | inactive
CCOC(=O)c1cc(-c2ccc(OC)cc2)n[nH]1 | inactive
COc1ccc(Cn2c(-c3ccc(C)cc3)c[n+]3ccccc23)cc1 | inactive
CC(=O)N(c1nnc(-c2cccc(C)c2)s1)C1CCCC1 | inactive
O=C(Nc1ccc2nc(-c3ccccc3)[nH]c2c1)c1ccco1 | inactive
Cc1cccc(NC(=O)Cc2ccc(Br)cc2)n1 | inactive
C/C(=N\NC(=O)Cc1ccc(Cl)cc1)c1ccccn1 | inactive
CC(=NNc1nc2ccccc2o1)c1cc2ccccc2cn1 | inactive
NCCCNc1nc(N)c([N+](=O)[O-])c(NC2CCCCC2)n1 | inactive
CC(=O)c1ccc(N/C=C/C(=O)c2ccc(Br)cc2)cc1 | inactive
COc1ccc(NC(=O)c2scc(S(=O)(=O)C(C)C)c2N)cc1 | inactive
C/C(=N\NC(=O)C(c1ccccc1)c1ccccc1)c1ccccn1 | inactive
CCOC(=O)C1(Cc2ccccc2)CCCN(CCCn2cccn2)C1 (stereo unspecified) | inactive
CN(C)S(=O)(=O)c1ccc(-c2csc(N/N=C/c3ccco3)n2)cc1 | inactive
Cc1csc(N/N=C/c2ccc([N+](=O)[O-])cc2)n1 | inactive
COC(=O)c1ccc(/C=C(\C#N)C(=O)NC(C)c2ccccc2)cc1 (stereo unspecified) | inactive
COc1ccc(/C=C2\SC(=O)N(CCCC(=O)Nc3cc(Cl)ccc3C(=O)O)C2=O)cc1 | inactive

SMILES | outcome
c1cc(CSc2nnc(-c3ccc4c(c3)OCO4)o2)ccn1 | inactive
COc1ccc2c(C)nc(Nc3nc(-c4ccccc4)cc(=O)[nH]3)nc2c1 | inactive
O=C(Nc1cc2c(cc1Cl)OCCO2)c1ccco1 | inactive
Nc1nnnn1/N=C/C(Br)=C/c1ccccc1 | inactive
Cc1cc(C)nc(S/C=C/C(=O)c2ccccc2F)n1 | inactive
Cn1nc([N+](=O)[O-])nc1S(C)(=O)=O | inactive
CN(C)c1ccc(CNc2ccccn2)cc1 | inactive
COC(=O)c1ccc(/C=N/Nc2nc(C)c(C)s2)cc1 | inactive
O=C(CCNc1ccccc1)c1ccc2c(c1)OCO2 | inactive
CC1=NOC(=O)/C1=C\c1ccc(-c2cccc(Cl)c2)o1 | inactive
Cc1c(C(=O)N(CCO)Cc2ccccc2)oc2c(F)cccc12 | inactive
CCC1CCCCN1CCCNC(=O)c1cn(CC)c2ccc(S(=O)(=O)N(C)C3CCCCC3)cc2c1=O (stereo unspecified) | inactive
COc1cc2ccccc2cc1C(=O)Nc1ccc(N2CCN(C)CC2)cc1 | inactive
COc1ccc(NC(=O)C2COc3ccccc3O2)cc1 (stereo unspecified) | inactive
O=C(O)CSCC(=O)Nc1ccc(C2CCCCC2)cc1 | inactive
CC(C)OC(=O)CSc1nc2cc3c(cc2cc1C#N)OCO3 | inactive
Cc1nn(-c2ccccc2Cl)c(Cl)c1/C=N/Nc1cccc(C(=O)O)c1 | inactive
N#Cc1cc2c(nc1SC1CC(=O)N(c3ccccc3)C1=O)CCC2 (stereo unspecified) | inactive
CCSc1ccccc1C(=O)n1nnc2ccccc21 | inactive
COc1ccc(/C=C/c2cc(C(F)(F)F)on2)cc1 | inactive
Cc1[nH]nc(Nc2ccc(Br)cc2)c1[N+](=O)[O-] | inactive
CCCCNC(=O)Nc1ccc(C2SCCS2)cc1 | inactive
COc1ccc(COC(=O)c2cc([N+](=O)[O-])ccc2N2CCOCC2)cc1F | inactive
Cc1ccccc1-n1ncc2c([N+](=O)[O-])cc([N+](=O)[O-])cc21 | inactive
